HPGD inh: inhibitors of human 15-hydroxyprostaglandin dehydrogenase (HPGD); Potency, µM, actives largely listed as inhibitors; P15428; 150,000 compounds, 4.3% hits; purified HPGD, NADH fluorescence kinetic, PGE2 substrate
Target sequence (P15428 whole entry, looked up): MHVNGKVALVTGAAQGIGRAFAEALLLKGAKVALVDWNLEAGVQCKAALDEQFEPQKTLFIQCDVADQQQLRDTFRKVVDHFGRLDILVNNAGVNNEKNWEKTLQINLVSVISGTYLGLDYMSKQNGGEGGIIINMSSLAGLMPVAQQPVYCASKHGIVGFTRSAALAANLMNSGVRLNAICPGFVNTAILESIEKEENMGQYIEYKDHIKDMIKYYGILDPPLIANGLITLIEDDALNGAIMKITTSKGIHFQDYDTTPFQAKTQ
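20 nM HPGD preincubated 15 min at room temperature with compound in 50 mM Tris-HCl pH 8, 0.01% Tween 20. Started with 1 mM NAD+ and 30 uM prostaglandin E2; NADH fluorescence (360/450 nm) read 5 times over 30-s intervals, last minus first.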
ALDH1A1 inh: blocks purified human ALDH1A1 activity | 220,000 compounds, 7.3% hits | Purified ALDH1A1, NADH fluorescence, propionaldehyde substrate | P00352 | Potency, µM (doses to about 75.3 µM), usual class: inhibitors | AID 1030
IMPase cell inh: membrane-permeable compound that blocks inositol monophosphatase | P97697 | CHO-M1 cells, IP1 accumulation, HTRF TR-FRET ratio | AID 901 | 120,000 tested, under 10 active | inhibition (IP1 accumulation), % at 46.1 µM; active means well fitted curve in the direction sought with a large enough effect in the signal ratio, not every such curve was filed as active; inconclusive means small, poorly fitted or top-dose-only effect, or a change in a side signal; inactive means no such curve, though single readings can be large or run the other way; the % refers to the signal ratio;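 further: cells stimulated with carbachol in lithium chloride buffer; higher means more IMPase inhibition seen as more IP1 and lower FRET ratio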
Target sequence (P97697 whole entry, looked up): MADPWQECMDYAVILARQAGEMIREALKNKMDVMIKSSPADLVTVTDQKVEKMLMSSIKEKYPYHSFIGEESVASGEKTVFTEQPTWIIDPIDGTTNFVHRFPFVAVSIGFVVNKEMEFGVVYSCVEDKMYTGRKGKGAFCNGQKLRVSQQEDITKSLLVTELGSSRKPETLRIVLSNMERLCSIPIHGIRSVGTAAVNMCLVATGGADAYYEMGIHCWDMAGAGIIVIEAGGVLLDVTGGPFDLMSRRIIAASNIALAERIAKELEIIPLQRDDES
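Carbachol-driven Gq signalling in CHO-M1 cells (2000/well) generates IP1. Compounds that block IMPase raise IP1 and so reduce the FRET signal from Eu-anti-IP1 and d2-IP1 after a 10 min room-temperature lysis.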
PNC inhibitor: perinucleolar compartment assembly inhibition. PC3M PTB-GFP, PNC prevalence imaging, 16 h; stronger effect = lower value. activity change (PNC), negative = inhibition, % at 10 µM. 140,000 compounds, 3.1% hits;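 active means readout at or below -70, meaning at least 70% loss of cells showing the perinucleolar compartment, a nuclear body marking cancer cells; inconclusive means readout between -30 and a set limit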
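Read-out is percentage of cells bearing a perinucleolar compartment, from automated 20x imaging of fixed, Hoechst-stained PC3M PTB-GFP cells. Cells were seeded 4 h, then exposed 16 h to compound (23 nl of library stock) in duplicate plates.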
IMPase Li inh: membrane-permeable IMPase blocker, potentiated with lithium | CHO-M1 cells, IP1 TR-FRET (IP-One), carbachol + lithium | Potency, µM (titrated, usually from 59.4 µM), hits mostly inhibitors | 210,000 compounds, 0.35% hits | AID 1457; active means well fitted inhibition curve with a large enough effect; inconclusive means small, poorly fitted or top-dose-only effect; inactive means no such curve, though single readings can be large or run the other way;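 further: IP1 builds up when IMPase is blocked and the TR-FRET signal falls; nearly all actives have a fitted effect of over 50% in size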
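CHO-M1, 2000 cells/well, 16–30 h culture; cpd + low Li+, 30 min 37C; lysis with d2-IP1/Eu-anti-IP1 Ab, 10 min RT; TR-FRET 665/620 ratio and 620 channel; AC50 via Hill.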
A number is an active result; n = inactive; u = inconclusive; x = no result given; [ ] = another dose, or the depositor's remark. In the library only some 11% were active in any assay of this set; here they are far more common. Unless noted, the call rests on the fitted dose curve; in most records, active means well fitted inhibition curve with a large enough effect (not every such curve was filed as active); inconclusive means small, poorly fitted or top-dose-only effect, or another doubt; inactive means no such curve, though single readings can be large or run the other way.

SMILES	HPGD inh	ALDH1A1 inh	IMPase cell inh	PNC inhibitor	IMPase Li inh
Cc1cc(C(=O)Nc2cccc([N+](=O)[O-])c2)c(C)o1	n	n	x	-109.0	n
Cc1cc(O)ccc1N/C=C/c1onc(C)c1[N+](=O)[O-]	x	n	x	x	n
C[C@]12C[C@H](O)CC(CO)(CO)C1[C@H](O)C[C@@]13CC4[C@@H](CC12)[C@@]4(C)C3 (some centres not stated)	n	n	x	x	n
Cn1c(N)c(C(=O)COC(=O)c2ccc(S(=O)(=O)N3CCCCC3)cc2)c(=O)n(C)c1=O	x	n	x	x	n
CC(=O)/C=C(\C)Nc1ccc(-c2cnc(-c3ccccc3)o2)cc1	u	u	u	n	8.9µM
COc1cccc(-c2nn(-c3ccccc3)cc2CN2CCCO2)c1	x	n	x	x	n
COc1ccc(S(=O)(=O)N(C)C)cc1NCC(=O)Nc1cccc(C#N)c1	x	20µM	x	x	n
O=C(CCn1nc(-c2ccccc2)c2ccccc2c1=O)N1CCN(c2ccccc2)CC1	n	22.4µM	n	n	n
C[C@H](N)c1nnc(SCc2c(Cl)cccc2Cl)o1	32µM	n	n	n	n
CN(C)C(=O)c1ccc(-c2ccc3ncnc(NCc4ccccc4)c3c2)cc1	x	u	x	x	n
C=CCn1c(SCC(=O)NCCOC)nnc1-c1cc2c(s1)CCC(CC)C2 (configuration not stated)	18µM	u	n	n	n
COc1ccc(CCNC(=O)COC(=O)COc2ccc(Cl)cc2)cc1OC	x	n	x	x	n
CC(C)c1ccc2c(c1)[C@H]1OCC[C@H]1[C@@H](c1cccs1)N2	7.9µM	n	x	-109	n
CCOC(=O)NC(=O)CSc1nnnn1-c1ccccc1	n	u	n	n	n
CCN(CC)c1nc2n(c(=S)n1)CCS2	n	n	n	-88	n
Cc1ccc(C(=O)N/C(=C\c2ccc(Cl)cc2)C(=O)NC2CCCCC2)cc1	x	x	n	x	x
O=C(NCc1ccc(F)cc1)N[C@@H](Cc1ccccc1)C(=O)O	n	u	n	-127	n
Cc1ccc(N2CCN(C(=O)c3ccccc3Br)CC2)c(C)c1	25.1µM	u	n	n	n
CC(=O)OC[C@@H]1O[C@@H](O/N=C2/C[C@@H](O)[C@@H](O)[C@@H]3[C@@H]4C(=O)N(C[C@@H]5CCCO5)C(=O)[C@H]4CC[C@H]23)[C@H](OC(C)=O)[C@H](OC(C)=O)[C@@H]1OC(C)=O	x	n[13.5 µM]	x	x	x
C/C(=C\c1ccccc1)CN1CCC(C(=O)N2CCC(C)CC2)CC1	n	35µM	n	n	n
COc1ccc(C(NC(=O)/C=C/c2ccco2)c2ccc(OC)c(OC)c2)cc1 (configuration not stated)	u	20µM	n	n	n
O=C1C2ON(c3ccccc3)C(c3cccnc3)C2C(=O)N1Cc1ccccc1 (configuration not stated)	n	35µM	n	u	n
O=C(CCN1C(=O)C2CCCCC2C1=O)Nc1nc(-c2ccccc2)cs1 (configuration not stated)	x	n	x	x	x
CCOc1cc(S(=O)(=O)NCC2OCCc3ccccc32)c(OCC)cc1-n1cnnn1 (configuration not stated)	u	u	n	n	n
O=C(CSc1ncnc2c1oc1ccccc12)NCc1ccc(F)cc1	n	n	n	n	25µM
SMILES	HPGD inh	ALDH1A1 inh	IMPase cell inh	PNC inhibitor	IMPase Li inh
Cc1[nH]c2ccccc2c1[C@H]1[C@@H](CC#N)C1(C)C	n	22µM	n	n	n
CCN(CC)C(=O)c1sc(NC(=O)c2ccc(Br)o2)c(C(=O)OC)c1C	16µM	u	n	n	n
S=c1[nH]nc(-c2ccccc2)c2ccccc12	x	8.9µM	x	x	n
CC1=C/C(=C\c2ccc3c(c2)OCO3)C(=O)S1	n	u	n	-85.2	n
CCOC(=O)C1CCCN(CC(=O)NC2=Nc3ccccc3N=C(C)C2c2ccccc2)C1 (configuration not stated)	n	4.5µM	n	n	n
Cc1cc(Cl)ccc1OCC(=O)N1CCCCC1	28µM	n	n	n	n
CCOc1ccccc1NC(=O)c1c(NC(=O)c2cccc(C)c2)sc2c1CCCC2	x	x	n	x	x
O=C(CSc1nnc(Cc2ccccc2)o1)N1CCCc2ccccc21	u	17.8µM	n	n	n
CCc1ccc(NC(=S)Nc2cc(C(=O)O)ccc2N2CC3CC(C2)c2cccc(=O)n2C3)cc1 (configuration not stated)	x	18µM	x	x	n
O=C(NCCc1ccccc1)c1cccc(Br)n1	n	n	x	x	n
CCCCOc1ccccc1NC(=O)Cn1c(-c2nonc2N)nc2ccccc21	n	n	n	-95	n
O=C1/C(=C/c2cccnc2)CCC/C1=C\c1cccnc1	n	n	x	n	n
CCOC(=O)/C(=N\O)C1=NC(C)(C)Cc2ccccc21	n	n	x	n	n
CCSc1ncnc2c1sc1nc3c(cc12)COC(C)(C)C3	n	0.79µM	n	n	u
O=C(NCc1ccco1)/C(=C/c1cccnc1)NC(=O)c1ccco1	n	n	n	n	n
CN1CCC2(CC1)CCN(C(=O)c1ccncc1)CC2	n	n	x	x	n
Cc1ccc(CSc2nnc(-c3cccs3)n2C)cc1	n	n	n	-100.0	n
O=C(NCCc1ccccc1)c1ccc(Nc2nc3ccccc3n3nnnc23)cc1	x	x	n	x	x
O=C1CCCC2=C1C1(CCCC1)N=C(Nc1nc3ccccc3s1)N2	u	u	n	-116.6	n
COc1ccc2cc(CN(Cc3ccco3)Cc3nnnn3C3CCCCC3)c(=O)[nH]c2c1	n	7.94µM	n	n	n
Cc1cc(C(=O)CN2C(=O)c3ccccc3S2(=O)=O)c(C)n1-c1ccccc1	n	u	n	n	n
COc1ccc(/C(C)=N/NC(=S)Nc2cc(C)ccc2C)cc1	x	u	x	x	n
COCCN(C(=O)Cc1cccs1)C(C(=O)NCc1ccc(OC)cc1)c1ccccc1 (configuration not stated)	n	25µM	n[1.84 µM]	u	n
CC(=O)NC(NC(=S)Nc1ccc(N=Nc2ccccc2)cc1)C(Cl)(Cl)Cl (configuration not stated)	n	12.6µM	n	n	n
O=C(c1ccco1)N1CCN(CC(O)Cn2c3ccccc3c3ccccc32)CC1 (configuration not stated)	n	n	n	-87	n
SMILES	HPGD inh	ALDH1A1 inh	IMPase cell inh	PNC inhibitor	IMPase Li inh
Cc1nn(C)c(=O)n1-c1ccccc1	x	n	x	x	n
O=C(NNc1ccc(Cl)cc1)c1sccc1Cl	x	8.9µM	x	x	x
Cc1cccc(C2=N[C@@H](CC(C)C)CO2)c1	n	n	x	x	n
NC(N)=NCCC[C@H](NC(=O)CC1(CC(=O)N2CCN(C3c4ccccc4NC(=O)c4ccccc43)CC2)CCCC1)C(=O)NCCn1c(=O)n(-c2ccccc2)n(-c2ccccc2)c1=O (some centres not stated)	n	n	x	x	n
NC[C@H](O)C1CCCCCCC1	x	x	n	x	x
CCOc1ccc(NC(=NCc2ccc3c(c2)OCO3)SC2CC(=O)N(c3ccccc3)C2=O)cc1 (configuration not stated)	n	n	n	-100.0	n
Cc1cc(C)c(NC(=O)CO/N=C2\CCCc3nonc32)c(C)c1	n	n	n	n	n
CCOC(=O)Cn1c(=S)[nH]c2c(oc3ccc(Cl)cc32)c1=O	n	u	u	u	8.9µM

Screening data deposited in PubChem by National Center for Advancing Translational Sciences (NCATS).
